# “And” between values parts separate entries of the source, which are not always exact repeats. Equal entries are not always repeated. Records with an inconclusive call do not appear. A call without a number means that no potency is given here. Where a structure was tested more than once in an assay, its records may differ in their call. The source made the active and inactive calls. Calls follow the shape of the full dose curve.
# Target: Acetylcholinesterase (Homo sapiens) (UniProt P22303)
# Assay: Acetylcholinesterase (AChE) small molecule antagonists: colormetric cell-based qHTS assay (AID 1347395); also: nearly all actives have a fitted effect of over 30% in size
# Details: SH-SY5Y cells AChE activity, colorimetric (Ellman); series mostly up to 115 µM; activity, negative = inhibition: at the top concentration
# Description: National Center for Advancing Translational Sciences [NCATS]
# Division of Preclinical Innovation [DPI]
# U.S. Environmental Protection Agency [EPA]
# National Institutes of Environmental Health Sciences [NIEHS]
# National Toxicology Program [NTP]
# U.S. Food and Drug Administration [FDA]
# Acetylcholinesterase (AChE) is the primary cholinesterase in the body that hydrolyzes a key neurotransmitter, acetylcholine. Inhibition of AChE activity can lead to neurotoxicity. The known inhibitors include organophosphorous pesticides (OP), chemical warfare agents, drugs, and various phytochemicals.
# A homogenous cell-based assay using the Amplite Colormetric acetylcholinesterase assay kit (AAT Bioquest, Sunnyvale, CA) was used to evaluate the chemicals in the Tox21 10K library that inhibit AChE activity. The assay uses 5, 5-dithiobis-(2-nitrobenzoic acid) (DTNB) to quantify the thiocholine produced from the hydrolysis of acetylthiocholine by AChE from the SH-SY5Y cells.
# Tox21 Assay Protocol Summary:
# For the cell-based AChE assay, 2,000 SH-SY5Y cells in 4 uL/well were dispensed into black, clear-bottom 1536-well plates using a Multidrop Combi dispenser (Thermo Scientific, MA). The assay plates were incubated overnight at 37 C to allow cells to attach to the wells, followed by the transfer of 23 nL of compound or DMSO (vehicle control) by a Pintool Station (Wako Automation, CA). The plates were incubated for 30 min at 37 C and 5% CO2, followed by the addition of 4 uL of detection cocktail solution (DTNB, acetylthiocholine) into each well using a Flying Reagent Dispenser (Beckman Coulter, CA) and then 90 min incubation at 37 C.
# Potency is read from the fitted curve at half-maximal effect.
# Sequence of Acetylcholinesterase (Homo sapiens) (P22303 whole entry, looked up): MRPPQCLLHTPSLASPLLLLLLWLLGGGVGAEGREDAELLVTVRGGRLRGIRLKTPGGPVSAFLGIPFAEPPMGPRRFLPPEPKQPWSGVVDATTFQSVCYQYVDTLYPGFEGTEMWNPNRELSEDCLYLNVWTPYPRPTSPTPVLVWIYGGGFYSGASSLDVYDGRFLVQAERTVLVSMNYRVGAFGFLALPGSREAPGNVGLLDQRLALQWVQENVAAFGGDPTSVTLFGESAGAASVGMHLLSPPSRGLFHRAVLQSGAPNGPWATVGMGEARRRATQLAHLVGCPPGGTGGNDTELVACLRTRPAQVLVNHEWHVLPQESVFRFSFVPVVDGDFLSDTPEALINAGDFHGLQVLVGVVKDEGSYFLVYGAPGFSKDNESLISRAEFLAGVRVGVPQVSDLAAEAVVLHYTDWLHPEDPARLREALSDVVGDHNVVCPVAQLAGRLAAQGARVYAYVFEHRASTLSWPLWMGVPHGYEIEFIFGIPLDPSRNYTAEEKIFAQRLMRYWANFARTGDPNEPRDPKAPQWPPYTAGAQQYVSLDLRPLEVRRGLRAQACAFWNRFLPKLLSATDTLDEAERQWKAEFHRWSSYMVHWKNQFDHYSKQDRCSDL
SMILES,Potency,"activity, negative = inhibition"
CC(C)N1C(=O)c2ccccc2NS1(=O)=O,inactive,–
Nc1c(Cl)c(Cl)nc(C(=O)O)c1Cl,inactive,–
CC(Oc1ccc(Cl)cc1Cl)C(=O)O (stereo not given),inactive,–
Oc1ccccc1Cl,inactive,–
COC(=O)NS(=O)(=O)c1ccc(N)cc1,inactive,–
CNC(=O)Oc1ccccc1OC(C)C,2 µM (active) and 2.24 µM (active),–
Cn1cc(-c2ccccc2)c(=O)c(-c2cccc(C(F)(F)F)c2)c1,inactive,–
C[C@]12CC[C@H]3[C@@H](CC[C@@]45O[C@@H]4C(O)=C(C#N)C[C@]35C)[C@@H]1CC[C@@H]2O,inactive,–
CN=C=S,inactive,–
Cc1cc(Cl)ccc1O,inactive,–
CCC[N+](=O)[O-],inactive,–
CC(C)NC(=O)N1CC(=O)N(c2cc(Cl)cc(Cl)c2)C1=O,–,-9.91% (inactive)
CC(C)(C)OOC(=O)c1ccccc1,inactive,–
CCCCCOC(=O)c1ccccc1C(=O)OCCCCC,inactive,–
CCOC(=O)c1ccccc1C(=O)OCC,inactive,–
O=c1n(Cl)c(=O)n(Cl)c(=O)n1Cl,inactive,–
O=NN1CCCC1,13.2 µM (active) and inactive,–
CCCC1COC(Cn2cncn2)(c2ccc(Cl)cc2Cl)O1 (stereo not given),inactive,–
CCC12COCN1COC2,inactive,–
C=CCO,inactive,–

SMILES,Potency,"activity, negative = inhibition"
CON(C)C(=O)Nc1ccc(Cl)c(Cl)c1,inactive,–
C1CC2OC2CC1C1CO1 (stereo not given),inactive,–
CCN(CC)CCO,inactive,–
Nc1ccccc1C(=O)O,inactive,–
CCN(CC)c1ccccc1,inactive,–
c1ccc2c(c1)oc1ccccc12,inactive,–
CC(C)OC(=O)Nc1cccc(Cl)c1,inactive,–
O=c1[nH]c(=O)[nH]c(=O)[nH]1,inactive,–
COCCl,inactive,–
COC(=O)NC(=S)Nc1ccccc1NC(=S)NC(=O)OC,inactive,–
CCc1cccc(C)c1N(C(=O)CCl)C(C)COC (stereo not given),inactive,–
Clc1ccccc1Cl,inactive,–
Nc1ccc(Br)cc1,inactive,–
CC(C)(C)C(O)(CCc1ccc(Cl)cc1)Cn1cncn1 (stereo not given),inactive,–
CC(C#N)CCC#N (stereo not given),inactive,–
BrCCBr,inactive,–
c1ccc(-c2ccccc2)cc1,inactive,–
Cc1[nH]c(=O)n(C(C)(C)C)c(=O)c1Cl,inactive,–
CCCN(CCC)c1c([N+](=O)[O-])cc(C(F)(F)F)cc1[N+](=O)[O-],inactive,–
CC(=O)C=C(C)C,inactive,–

# Source: PubChem BioAssay (Tox21)
